According to PubChem BioAssay:
Unmarked numbers belong to inactive results. Calls of active or inactive are those of the source.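 Rule for the calls: active = inhibition at or above 50% relative to wild type and mutant plate controls; inactive = inhibition below 50%.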

Experiment: inhibitors of Chlamydomonas gravitaxis, primary screen, whole organism, Chlamydomonas reinhardtii, WT vs cilia-less mutant, absorbance, 96-well (AID 463189);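 note: 0% = wild type cc124 cells in DMSO and 100% = ciliumless bld1 mutant cells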
Settings: OD600 absorbance, 2 days, at 10 µM, active compounds read high

Compound | inhibition
Cc1nc(NS(=O)(=O)c2ccccc2)sc1NC(=O)OCCN(C)C | 34.8%
Cn1c(=O)n(CCc2ccccc2)c(=O)c2c1ncn2Cc1ccccc1 | -10.3%
CC(C)OC(=O)c1nn2c(C(F)(F)F)cc(-c3ccc(Br)o3)nc2c1Br | 18.5%
CCCc1nn(C)c2c1C(c1cccnc1)C(C#N)=C(N)O2 (stereo not given) | 14.7%
Cc1ccccc1NC(=O)NCCc1nc2ccccc2[nH]1 | -6.75%
Nc1c(Br)cc2oc(-c3ccccc3)nc2c1Br | -9.35%
CCCc1[nH]nc2c1C(c1c(C)nn(-c3ccccc3)c1Cl)C(C#N)=C(N)O2 (stereo not given) | -5.65%
COC(=O)c1c(NC(=O)c2nn(C)cc2Cl)sc2c1CCCC2 | 23.3%
Cc1cc(=O)oc(C)c1C(=O)Nc1cccc2nonc12 | -5.97%
CC(C)c1nc(N2CCOCC2)c(C#N)c2c1CCC2 | -0.955%
CCOC(=O)c1c(C)n(C)c2ccc(OC)c(NC(=O)CN3CCN(Cc4ccccc4)CC3)c12 | -10.1%
CC(C)CC(NC(=O)OC(C)(C)C)C(=O)NCc1ccccc1 (stereo not given) | 1.86%
O=c1[nH]nc2n1CCCCC2 | 11.3%
Cc1ccc(N(CN2C(=O)NC(C)(C)C2=O)CN2C(=O)NC(C)(C)C2=O)cc1 | 5.64%
CC1CN(C2CCN(S(=O)(=O)c3ccc4ccccc4c3)CC2)CC(C)O1 (stereo not given) | 110% (active)
CC(C)(C)C1CCC2(CC1)C(C#N)=C(SCC(=O)Nc1ccccc1)NC(=O)C2C#N (stereo not given) | 10.8%
CCOC(=O)c1cc2c(=O)n3cccc(C)c3nc2n(Cc2cccnc2)c1=N | 58.8% (active)
OC(CNCCCN1CCCCC1)COc1ccccc1 (stereo not given) | 5.42%
Cc1ccc(-c2ccccc2NC(=O)C2C3C=CC(C3)C2C(=O)O)o1 (stereo not given) | 7.64%
Cn1c(=O)c2c3c(sc2n2c(SCC(N)=O)nnc12)CC(C(C)(C)C)CC3 (stereo not given) | 92.5% (active)

Compound | inhibition
CCOc1cccc(-c2nn3c(-c4ccccn4)nnc3s2)c1 | 23.8%
Cn1c(=O)n(C)c2cc(C(=O)c3ccccc3)ccc21 | -6.61%
CCC(=O)OC1=C2C(=Nc3c(c(=O)n(C)c(=O)n3C)C2c2ccccc2)c2ccccc21 (stereo not given) | 15.5%
Cc1ccsc1C1NC(=O)c2c(sc3c2CCCC3)N1 (stereo not given) | 22.5%
CCCCc1ccc(NC(=O)CSC2=C(C#N)C(c3ccco3)C3=C(CCCC3=O)N2)cc1 (stereo not given) | -5.66%
CCCCNc1nc2c(c(=O)n(C)c(=O)n2C)n1Cc1cccc(OC)c1 | 1.32%
Cc1c(CCC#N)c(N2CCCCC2)n2c(nc3ccccc32)c1C#N | 4.74%
CN(C)C/C(Cl)=C(\Cl)c1ccccc1 | 10.7%
CC(C)Cc1nc(N2CCCCC2)c(C#N)c2c1CCC2 | -3.52%
CCCCCc1nc2sc3c(c2c(=O)n1N)CCC3 | 68.1% (active)
CCOC(=O)Cn1c(SC)nc2sc3c(c2c1=O)CC(C)(C)OC3 | -3.53%
Cc1ccc(SCc2nnc(N)s2)cc1 | 7.17%
CC(C)Cc1nc(N2CCOCC2)c(C#N)c2c1CCC2 | -5.18%
CCOc1ccc(Cn2c(O)cc(=O)[nH]c2=O)cc1 | -15%
Cc1ccc(S(=O)(=O)NC(=O)NCc2ccc3c(c2)OCO3)cc1 | -10%
CCCCn1c(-c2ccc(Cl)cc2)nc2c(=O)n(C)c(=O)[nH]c21 | -2.64%
CCCCNC(=O)C(C#N)c1nc2ccccc2nc1N1CCN(Cc2ccc3c(c2)OCO3)CC1 (stereo not given) | 12.9%
c1ccc(-c2nnc3sc(Cc4cccs4)nn23)cc1 | 21.4%
CC(=O)C1=C(O)C(=O)N(c2cccc(C(=O)O)c2)C1c1ccc(F)cc1 (stereo not given) | -5.48%
Cc1ccc(OCc2nnc(NC(=O)c3ccco3)s2)c(C)c1 | -4.85%
